Calls of active or inactive are those of the source. Unless noted, no rule for the calls is given here.
Target: Dihydroorotate dehydrogenase (quinone), mitochondrial (Plasmodium falciparum (isolate 3D7)) (UniProt Q08210)
Assay: PfDHODH enzyme inhibitors, primary screen, biochemical, C-terminal His tag, absorbance 600 nm (AID 1175);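 also: recombinant parasite enzyme with a five histidine tag at its C terminus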
Details: DCIP absorbance 600 nm, higher = more signal, called active from +8 up or from −8 down
Also: test concentration not given here.

Sequence of Dihydroorotate dehydrogenase (quinone), mitochondrial (Plasmodium falciparum (isolate 3D7)) (Q08210 whole entry, looked up): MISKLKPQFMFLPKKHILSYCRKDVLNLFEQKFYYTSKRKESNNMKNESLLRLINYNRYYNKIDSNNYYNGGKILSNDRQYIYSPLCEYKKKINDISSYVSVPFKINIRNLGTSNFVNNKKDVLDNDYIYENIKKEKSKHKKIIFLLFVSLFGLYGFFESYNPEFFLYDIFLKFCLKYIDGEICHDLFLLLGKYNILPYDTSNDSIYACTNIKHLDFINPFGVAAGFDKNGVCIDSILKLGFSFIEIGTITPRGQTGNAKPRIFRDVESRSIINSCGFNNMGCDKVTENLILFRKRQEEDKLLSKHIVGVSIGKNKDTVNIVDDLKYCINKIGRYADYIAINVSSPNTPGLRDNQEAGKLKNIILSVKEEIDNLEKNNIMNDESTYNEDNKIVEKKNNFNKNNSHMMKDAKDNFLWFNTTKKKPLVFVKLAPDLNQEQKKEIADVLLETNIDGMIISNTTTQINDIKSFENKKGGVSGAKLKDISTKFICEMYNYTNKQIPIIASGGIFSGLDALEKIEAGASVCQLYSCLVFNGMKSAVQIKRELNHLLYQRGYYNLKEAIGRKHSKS

Composite z-score, inactive:
NCCCCCCNC(=O)[C@@H]1C[C@@H]2C(=O)NCC(=O)N2[C@@H]1c1ccc(O)cc1 0.99
CCCCCCc1nc(-c2cc(C)c(OC)c(C)c2)cc2c1[Si](C(C)C)(C(C)C)OC2 -3.17
C=CCOC(=O)[C@@H]1[C@H]2C(=O)O[C@H](c3ccccc3)[C@H](c3ccccc3)N2[C@H](c2ccc(OCCOC(=O)[C@H]3C[C@H]4C(=O)N5CCC[C@H]5C(=O)N4[C@H]3c3ccc(O)cc3)cc2)[C@@]12C(=O)Nc1ccc(I)cc12 1.01
O=C(N1CCCCC1)[C@]1(Cc2ccccc2)N=C(c2ccc(OCCCO)cc2)O[C@@H]1c1ccccc1 -0.0047
CCOC(=O)[C@H]1C/C=C/C[C@H](C(=O)OCC)C(=O)O[C@H]2[C@@H](OC)O[C@H](CO)[C@@H](OC(=O)c3c(OC)cccc3OC)[C@@H]2OC1=O -0.232
C=C(CCCC)/C(=C/C[C@H](OC(=O)c1ccncc1)c1ccccc1OCCO)c1cnc2ccccc2c1 -2.03
CCN(CC)c1ccc(N2CC=CC34O[C@@H]5C=CCCOC(=O)C5[C@H]3C(=O)N(CCCCCCO)[C@@H]4C2=O)cc1 (stereo not given in full) -0.324
COC(=O)[C@@]1(Cc2ccc(OC)cc2)[C@H]2c3cc(C(=O)N4CCCC4)n(CCN4CNCC4=O)c3C[C@H]2CN1C(=O)c1ccccc1 0.0916
CCC(CC)C(O)C1C=CC2C(=O)NC(=O)C2N1Nc1ccccn1 (stereo not given) -0.629
O=C(CS)NCCCCCCNC(=O)[C@@H]1C[C@@H]2C(=O)NCC(=O)N2[C@@H]1c1cccc(OCCO)c1 -0.216

System: not listed separately
Assay: P. aeruginosa biofilm formation inhibitors, primary screen, strain PAO1, LB-PBS medium, absorbance 600 nm (AID 1176)
Details: P. aeruginosa PAO1 growth/biofilm, A600, 12 h; higher = more signal

z-score, inactive:
COCC(=C=CC[C@@H](O)c1cccc(OCCO)c1)C[C@@H](O)c1ccccn1 -0.353
C[C@@]1([C@@H](NC(=O)c2ccc(-c3ccccc3)cc2)c2ccc(Cl)cc2)C[C@H]1C1CCCCC1 -0.195
CCc1cccc(NC(=O)O[C@H]2[C@H](OC(=O)Nc3ccccc3-c3ccccc3)[C@@H](OC(=O)Nc3ccccc3-c3ccccc3)[C@@H](OC)O[C@@H]2CO)c1 0.0279
C=C[C@H](CO[Si](CC)(CC)CC)N(Cc1ccc(OC(C)=O)c(OC)c1)S(=O)(=O)c1ccc(Br)cc1 -0.649
C[C@H]1NC(=O)[C@@]23C(=O)N[C@@H](Cc4ccccc4)C2[C@H](C)[C@@]2(C)O[C@H]2C3/C=C/C/C=C\CNC(=O)[C@@H]2CCCN2C1=O (stereo not given in full) -0.0126
CCS[C@H]1[C@@H](C(=O)O)[C@H](c2ccc(C)cc2)N(S(=O)(=O)c2ccc(C)cc2)[C@@H]1CC 0.257
COCCOC(=O)N1C(=O)[C@@]2(c3ccccc31)[C@H](C(=O)N1CCc3cc(OC)c(OC)cc3C1)[C@H]1C(=O)O[C@H](c3ccccc3)[C@H](c3ccccc3)N1[C@@H]2c1ccc(OCCO)cc1 2.41
[N-]=[N+]=Nc1ccccc1[C@H]1OC(c2ccc(OCCCO)cc2)=N[C@@]1(CCS(=O)(=O)c1ccccc1)C(=O)NCC(O)CO (stereo not given in full) 0.854
[N-]=[N+]=NCc1ccccc1[C@@H]1OC(c2ccc(OCCCO)cc2)=N[C@]1(Cc1ccccc1)C(N)=O 0.177
C=C(CCCC)C(=O)CC[C@@H](OC(=O)c1ccccc1-c1ccccc1C(=O)O)c1ccc(OCCO)cc1 0.956
O=C(CS)NCCCCCCNC(=O)[C@@H]1C[C@@H]2C(=O)N[C@@H](Cc3ccccc3)C(=O)N2[C@@H]1c1cccc(OCCO)c1 0.255
CC(C)C(O)C1C=CC2C(=O)N(c3ccccc3)C(=O)C2N1Nc1ccc([N+](=O)[O-])cc1 (stereo not given) 0.312
CC(C)N1C(=O)[C@@]2(Cc3ccccc31)c1ccccc1C(=O)N(Cc1ccccc1Cl)[C@H]2c1ccc(CO)cc1 0.31
C=CCC(OC(C)=O)[C@@H]1[C@@H](N(Cc2cc3ccccc3o2)C(=O)c2cccc3ccccc23)c2cc(OCCCO)ccc2N1C(=O)c1ccc(-c2ccccc2)cc1 (stereo not given in full) -1.27
C=CCC(OC(C)=O)[C@@H]1[C@@H](N(Cc2ccc(-c3ccccc3)cc2)C(=O)Cc2ccc(OC)cc2)c2cc(OCCCO)ccc2N1C(=O)Cc1ccc2ccccc2c1 (stereo not given in full) 0.562
Cc1ccc(S[C@]2(C(=O)O)CC(=O)N(C(C)C)[C@@H]2c2ccc(CO)cc2I)cc1 0.953
O=C1O[C@@H](c2ccccc2)[C@@H](c2ccccc2)N2[C@@H](c3ccccc3OCCO)[C@]3(C(=O)Nc4ccc(C#CC5=CCCCC5)cc43)[C@@H](C(=O)N3CCCCCCC3)[C@H]12 1.63
O=C1OCCC/C=C\[C@H]2OC34C=CCN(Cc5ccccc5)C(=O)[C@H]3N(CCCO)C(=O)[C@@H]4C12 (stereo not given in full) -1.16
COC(=O)[C@@]1(Cc2ccc(OC)cc2)[C@H]2c3cc(C(=O)N(C)C)n(Cc4ccc(S(C)(=O)=O)cc4)c3C[C@H]2CN1C(=O)c1ccccc1 2.2
CC(C)C[C@@H]1NC(=O)[C@H](C(C)C)NC(=O)[C@@]23C(=O)N[C@@H](Cc4ccccc4)C2[C@H](C)[C@@]2(C)O[C@H]2C3/C=C/CC/C=C/CNC1=O (stereo not given in full) 0.956
COCCOC(=O)N1C(=O)[C@@]2(c3ccccc31)[C@H](c1ccc(O)cc1)N1[C@H](c3ccccc3)[C@H](c3ccccc3)OC(=O)[C@H]1[C@@H]2C(=O)Nc1nc2ccccc2s1 0.995
CC(C)OC(=O)C=C1C[C@@H](c2ccccn2)O[C@@H](c2ccccn2)O1 0.0362
COC(=O)[C@@]1(Cc2ccc(F)cc2)[C@H]2c3cc(C(=O)N(C)C)n(Cc4ccc(Cl)c(C(F)(F)F)c4)c3C[C@H]2CN1C(=O)c1ccccc1 1.09
CC(C)(C)OC(=O)CC[C@]1(C(=O)N2CCOCC2)N=C(c2ccc(OCCCO)cc2)O[C@H]1c1ccccc1N=[N+]=[N-] -0.0684
C=C(C(=O)CC[C@@H](OC(=O)c1cccnc1)c1ccccc1OCCO)C(C)C 0.613
NCCCCCCNC(=O)[C@@H]1C[C@@H]2C(=O)NCC(=O)N2[C@@H]1c1ccc(O)cc1 0.696
CCCCCCc1nc(-c2cc(C)c(OC)c(C)c2)cc2c1[Si](C(C)C)(C(C)C)OC2 -0.747
C=CCOC(=O)[C@@H]1[C@H]2C(=O)O[C@H](c3ccccc3)[C@H](c3ccccc3)N2[C@H](c2ccc(OCCOC(=O)[C@H]3C[C@H]4C(=O)N5CCC[C@H]5C(=O)N4[C@H]3c3ccc(O)cc3)cc2)[C@@]12C(=O)Nc1ccc(I)cc12 3.16
O=C(N1CCCCC1)[C@]1(Cc2ccccc2)N=C(c2ccc(OCCCO)cc2)O[C@@H]1c1ccccc1 0.208
CCOC(=O)[C@H]1C/C=C/C[C@H](C(=O)OCC)C(=O)O[C@H]2[C@@H](OC)O[C@H](CO)[C@@H](OC(=O)c3c(OC)cccc3OC)[C@@H]2OC1=O 0.498
C=C(CCCC)/C(=C/C[C@H](OC(=O)c1ccncc1)c1ccccc1OCCO)c1cnc2ccccc2c1 1.23
CCN(CC)c1ccc(N2CC=CC34O[C@@H]5C=CCCOC(=O)C5[C@H]3C(=O)N(CCCCCCO)[C@@H]4C2=O)cc1 (stereo not given in full) 0.786
COC(=O)[C@@]1(Cc2ccc(OC)cc2)[C@H]2c3cc(C(=O)N4CCCC4)n(CCN4CNCC4=O)c3C[C@H]2CN1C(=O)c1ccccc1 1.68
CCC(CC)C(O)C1C=CC2C(=O)NC(=O)C2N1Nc1ccccn1 (stereo not given) 0.503
O=C(CS)NCCCCCCNC(=O)[C@@H]1C[C@@H]2C(=O)NCC(=O)N2[C@@H]1c1cccc(OCCO)c1 0.351
